Experimental data reported in ChEMBL document CHEMBL4513216, “Probing the Open Global Health Chemical Diversity Library for Multistage-Active Starting Points for Next-Generation Antimalarials” (ACS Infect Dis, 2020).
About 2,700 (4%) of roughly 68,000 compounds showed an effect of 50% or more. The entries come from a sample that favours strong results as a whole.

tested on: Plasmodium berghei; assay: Screen against P. berghei liver stage (PbLuc), transformed with Luciferase, at 2uM; format: functional, HepG2; conditions: tested at 2 uM

| Compound | INHIBITION [%] |
| --- | --- |
| NCC1CN(C(=O)c2cccc(-n3cccn3)c2)CCO1 (centres undefined) | 45.82 |
| O=C1CC(c2ccc3ccccc3n2)c2c(n[nH]c2C2CCC2)N1 (centres undefined) | 46.3 |
| CCOC(=O)c1ccc(NC(=O)c2c(O)nc3c(c2O)CCCC3)cc1 | -23.02 |
| COc1cc(C#N)ccc1OC12CCCN(CC1)C2 (centres undefined) | 63.83 |
| CCC(NC(=O)C1CCN(S(C)(=O)=O)CC1)c1ccc(C)cc1C (centres undefined) | 20.49 |
| OC1(CNCCc2csc(-c3ccncc3)n2)CCCNC1 (centres undefined) | 10.72 |
| CNC(=O)C1(N2CCC[C@H]2C(=O)NC2CCCCC2)CCOCC1 | 20.87 |
| COc1ccc2cc(-c3n[nH]cc3CN3CCSCC3)ccc2c1 | 30.34 |
| CC(C)CC(CCO)CNC(=O)N1CC(C)(C)C1(C)C (centres undefined) | -6.69 |
| CN(C)Cc1ccccc1Cn1cncc1-c1cnn(C)c1 | 55.3 |
| CN(Cc1ccc(C#N)cc1)CC1CCS(=O)(=O)C1 (centres undefined) | 54.78 |
| CC(=O)N1CCC2(CC1)NC(=O)[C@H]1CN(Cc3cccnc3)C[C@H]12 | 56.76 |
| O=C(NCCc1ccncc1)C1CCN(Cc2ccco2)CC1 | -0.55 |
| Cc1nc(C)c(CC(=O)N2C[C@@H](C(=O)O)[C@H](c3ccccc3C)C2)s1 | -57.67 |
| CO[C@@H]1CC[C@H]2[C@H]1OCCN2Cc1ccc(F)cc1 | 19.53 |
| CC(C)N1CCC(N(C)c2ccnc(N(C)C)n2)CC1 | 69.67 |
| CC(C)Cc1cc(NC(=O)c2ccccc2)n(C)n1 | 49.9 |
| N#Cc1nc(COc2ccc3c(c2)OCO3)oc1NC1CC1 | 51.42 |
| O=C(Cc1ccco1)N1C[C@H]2CCC[C@@]2(COCC2CC2)C1 | 8.17 |
| CC(C)CC(NC(=O)CSc1ccc(F)c(Cl)c1)C(=O)O (centres undefined) | 14.54 |
| COc1nn(C)cc1C(=O)NCC(OC)c1ccccc1C (centres undefined) | 24.09 |
| CC(C(=O)Nc1nccs1)N1CCc2nn(C)c(=O)cc2C1 (centres undefined) | 16.82 |
| CCc1nc(C2CCCN2Cc2nc3ccccc3o2)no1 (centres undefined) | -32.11 |
| CC(C)[C@H]1CN(CCCO)C[C@@H]1NC(=O)CCS(C)(=O)=O | 25.9 |
| Cc1cc(C)c(CNC(=O)NCC2Cc3ccccc32)c(=O)[nH]1 (centres undefined) | 45.16 |
| CN(C)C(=O)c1ccc(C2CCCN2C(=O)CCC2=NNC(=O)CC2)s1 (centres undefined) | -11.64 |
| Cc1cc(C)c2cc(CNC3CCCCC3)c3nn(C)c(=O)n3c2c1 | 14.26 |

| Compound | INHIBITION [%] |
| --- | --- |
| CCc1ccc(S(=O)(=O)Nc2cn(C)cc(Br)c2=O)cc1 | 11.28 |
| C[C@H]1C[C@H]2CN(C(=O)CCOc3ccccc3)CC[C@H]2O1 | -12.84 |
| CC(C)CN1CC2(CCN(C(=O)c3nc4ncccn4n3)CC2)CC1=O | -47.52 |
| COCCN1CC[C@@H]2OC(COCC(=O)N3CCCC3)CC[C@@H]21 (some centres undefined) | 51.05 |
| Cc1ncnc2c1CCN(CC1CCOC1)CC2 (centres undefined) | 8.73 |
| COc1ccccc1-c1ccccc1CC1(C(=O)O)CCNCC1 | -18.15 |
| CCOc1ccc(S(=O)(=O)N(C)Cc2cnn(CC)c2)cc1 | -44.7 |
| Cc1cc(NCCOCCS(C)(=O)=O)nc2ccccc12 | 53.16 |
| CCCN(CCc1ccccn1)C(=O)CCc1cnn(C)c1 | -46.85 |
| CC1CN(CC(=O)NCCc2ccncc2)Cc2ccccc2O1 (centres undefined) | 11.9 |
| O=C(C1CCCCC1)N1CC2(CCNCC2)C1 | 27.1 |
| Cc1cnc(CN2CCCC(c3nc4ccccc4n3C(C)C)C2)o1 (centres undefined) | 37.77 |
| COc1ccc(C[C@H]2CN(C(=O)CS(C)(=O)=O)CC[C@H]2OC)cc1 | 39.18 |
| O=C1CCCN1CCCC(=O)N1CCCC(Cc2cccnc2)C1 (centres undefined) | -11.81 |
| CCN1CC(C(=O)N(C)Cc2ccon2)CC1=O (centres undefined) | -26.32 |
| COc1cc(S(=O)(=O)N2CCCc3ccccc32)cc(C(=O)O)c1OC | 56.72 |
| CCc1nnc2n1CCN(C(=O)c1ccc3[nH]cnc3c1)C2 | -17.45 |
| Cc1nc2c(c(N3CCC4(CCCNC4=O)C3)n1)CCC2 (centres undefined) | 27.85 |
| O=C(NCC1CCN(Cc2ccsc2)CC1)NC1CC1 | -18.04 |
| Cc1cc(C)c(CNC(=O)C2COc3ccccc3C2)c(=O)[nH]1 (centres undefined) | -68.78 |
| CN(Cc1ccsc1)C(=O)c1cccc(F)c1 | 14.82 |
| Cc1cc(NCCNS(=O)(=O)c2cccc(Cl)c2)nc(C)n1 | -42.54 |
| CCC(=O)N1C[C@@H]2CCN(c3cnccn3)C[C@@H]2C1 | 40.28 |
| O=C(O)c1c(Cl)ncn1-c1ccccc1 | 19.33 |
| Cc1ccsc1CN(C)CCc1scnc1C | 57.75 |
| O=C(CCc1ccsc1)NS(=O)(=O)Cc1ccon1 | -6.64 |
| CCc1noc(CS(=O)(=O)Cc2ccccc2C)n1 | 30.59 |
